Each structure is given as a SMILES string. The whole screen tested about 320,000 compounds, of which about 2,200 (0.69%) were called active.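 Rule for the calls: active = inhibition above the mean of all tested compounds plus 3 SD, cutoff set per campaign (cut at about 30% in these data); inactive = the rest.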 Many of the other results were omitted from the sample, so actives are more common in it than they were.

The target of this test is Bcl-2-like protein 1 (Homo sapiens) (UniProt Q07817). Kind of test: Bcl-xL/Bim BH3 interaction blockers – biochemical, fluorescence polarization, HTS, primary screen (AID 2129).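 Note: 0% = DMSO wells and 100% = unlabeled Bim-BH3 peptide competitor; inhibitors lower millipolarization by displacing the labeled peptide.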 The conditions noted are these: GST-Bcl-xL / FITC-Bim BH3 peptide fluorescence polarization; at 10.9 µM; stronger effect = higher value.
Chain of Bcl-2-like protein 1 (Homo sapiens) (Q07817 whole entry, looked up): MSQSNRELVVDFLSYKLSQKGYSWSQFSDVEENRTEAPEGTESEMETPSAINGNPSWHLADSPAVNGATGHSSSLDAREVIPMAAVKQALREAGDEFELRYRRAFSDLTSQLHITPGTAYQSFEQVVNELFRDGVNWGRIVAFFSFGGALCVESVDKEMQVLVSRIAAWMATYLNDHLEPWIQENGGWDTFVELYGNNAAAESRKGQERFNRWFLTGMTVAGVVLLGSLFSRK
With `COc1cccc(N2C(=O)NC(=O)/C(=C\c3cn(C)c4ccccc34)C2=O)c1`, the inhibition was 36.2% (active).
Consider `COc1ccc(CN2C(=O)NC(=O)/C(=C\c3ccc(OC)c(OC)c3OC)C2=O)cc1`, for which the inhibition is -7.16% (inactive).
Turning to `Cc1cccc(NC(=O)OC2CN3CCC2CC3)c1` (stereo not given), the inhibition was -2.32% (inactive).
Next, `NCCc1c[nH]c2ccc(O)cc12`: 4.75% (inactive).
Regarding `CC(=NC1CCN(Cc2ccccc2)CC1)c1c(O)n(C)c(=O)n(C)c1=O`, the inhibition is 14.7% (inactive).
Take `O=C1NC(=O)N(c2ccccc2)C(=O)/C1=C/c1ccc([N+](=O)[O-])s1`: the inhibition was 26.3% (inactive).
Next, `Cc1cc(/C=C2/C(=O)NC(=O)N(Cc3ccco3)C2=O)c(C)n1-c1ccc(C(=O)O)cc1`: -1.1% (inactive).
Next, `N#CC1=C(N)Oc2c(c(=O)oc3ccccc23)C1c1ccccc1OC(=O)c1cccs1` (stereo not given): 3.02% (inactive); `COc1ccc(N2C(=O)/C(=C/c3ccco3)C(=O)NC2=S)cc1`: 32.5% (active); `Cc1ccc2c(c1)C1CN(C)CCC1N2C(=O)Cn1nnc(-c2ccccc2F)n1` (stereo not given): 4.75% (inactive).
Next, `Cc1ccc(-n2c(O)c(C=NCC3CCCO3)c(=O)[nH]c2=O)c(C)c1` (stereo not given): -2.2% (inactive).
Regarding `Cc1ccccc1N1C(=O)NC(=O)/C(=C\c2cc(C)n(C)c2C)C1=O`, the inhibition was 2.98% (inactive).
Then `CCNc1nc2[nH]c(=O)c3c(c2s1)OC(N)=C(C#N)C3c1cccs1` (stereo not given), with 30.4% (active).
For `Cc1ccc(N(C)C(=O)Oc2cccc3ccc(C)nc23)cc1`, the inhibition is 0.48% (inactive).
For the compound `O=c1c2ccccc2nc(/C=C/c2ccc(F)cc2)n1-c1ccccc1O`, the inhibition was 0.24% (inactive).

These data come from PubChem BioAssay AID2129 (The Scripps Research Institute Molecular Screening Center, 2009).
